# The supplement of paper PMC8728848
# Only a selection was taken, and the strongest signals are over-represented in it overall.
# Experiments:
# Assay in all cases: glycan array binding signal (z-score within array); higher = stronger binding
# Settings in all cases: glycan notation: IUPAC condensed, linker removed
# [1] = biological target: Fuc(a1-2)Gal(b1-3)GalNAc(b1-3)Gal(a1-4)Gal(b1-4)Glc
# How it was run: (§1)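 The Consortium for Functional Glycomics database supplied 3228 glycan arrays, of which those lacking an available protein sequence were dropped. The binding signal, a within-array Z-score, was averaged across arrays of the same protein sequence and across linkers. Negative scores can be read as non-binding.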
# [2] = biological target: Fuc(a1-2)Gal(b1-3)GalNAc(b1-4)[Neu5Ac(a2-3)]Gal(b1-4)Glc
# How it was run: as §1
# [3] = biological target: Fuc(a1-2)Gal(b1-3)GlcNAc
# How it was run: as §1
# [4] = biological target: Fuc(a1-2)Gal(b1-3)[Fuc(a1-4)]GlcNAc(b1-3)[Fuc(a1-3)[Gal(b1-4)]GlcNAc(b1-6)]Gal(b1-4)Glc
# How it was run: as §1
# [5] = biological target: Fuc(a1-2)Gal(b1-4)GlcNAc(b1-3)GalNAc
# How it was run: as §1
# [6] = biological target: Fuc(a1-2)Gal(b1-4)[Fuc(a1-3)]GlcNAc(b1-3)GalNAc
# How it was run: as §1
# [7] = biological target: Fuc(a1-2)[Gal(a1-3)]Gal(b1-3)GlcNAc(b1-2)Man(a1-3)[Fuc(a1-2)[Gal(a1-3)]Gal(b1-3)GlcNAc(b1-2)Man(a1-6)]Man(b1-4)GlcNAc(b1-4)[Fuc(a1-6)]GlcNAc
# How it was run: as §1
# [8] = biological target: Fuc(a1-2)[Gal(a1-3)]Gal(b1-4)Glc
# How it was run: as §1
# [9] = biological target: Fuc(a1-2)[GalNAc(a1-3)]Gal(b1-4)GlcNAc(b1-2)Man(a1-3)[Fuc(a1-2)[GalNAc(a1-3)]Gal(b1-4)GlcNAc(b1-2)Man(a1-6)]Man(b1-4)GlcNAc(b1-4)[Fuc(a1-6)]GlcNAc
# How it was run: as §1
# [10] = biological target: Fuc(a1-3)[Gal(b1-4)]GlcNAc(b1-2)Man(a1-3)[Fuc(a1-3)[Gal(b1-4)]GlcNAc(b1-2)Man(a1-6)]Man(b1-4)GlcNAc(b1-4)[Fuc(a1-6)]GlcNAc
# How it was run: as §1
# [11] = biological target: Gal(a1-2)Gal
# How it was run: as §1
# [12] = biological target: Gal(a1-3)Gal(b1-4)GlcNAc(b1-3)GalNAc
# How it was run: as §1
# [13] = biological target: Gal(a1-3)Gal(b1-4)[Fuc(a1-3)]GlcNAc
# How it was run: as §1
# [14] = biological target: Gal(a1-4)Gal(b1-4)GlcNAc(b1-2)Man(a1-3)[Gal(a1-4)Gal(b1-4)GlcNAc(b1-2)Man(a1-6)]Man(b1-4)GlcNAc(b1-4)GlcNAc
# How it was run: as §1
# [15] = biological target: Gal(b1-3)GalNAc(b1-4)[Neu5Ac(a2-3)]Gal(b1-4)Glc
# How it was run: as §1
# [16] = biological target: Gal(b1-3)GlcNAc(b1-2)Man(a1-3)[Gal(b1-3)GlcNAc(b1-2)Man(a1-6)]Man(b1-4)GlcNAc(b1-4)GlcNAc
# How it was run: as §1
# [17] = biological target: Gal(b1-3)GlcNAc(b1-3)Gal(b1-3)GlcNAc
# How it was run: as §1
# [18] = biological target: Gal(b1-3)GlcNAc(b1-3)Gal(b1-4)[Fuc(a1-3)]GlcNAc(b1-6)[Gal(b1-3)GlcNAc(b1-3)]Gal(b1-4)Glc
# How it was run: as §1
# [19] = biological target: Gal(b1-4)GlcNAc(b1-2)Man
# How it was run: as §1
# [20] = biological target: Gal(b1-4)GlcNAc(b1-2)[Gal(b1-4)GlcNAc(b1-4)]Man(a1-3)[Gal(b1-4)GlcNAc(b1-2)[Gal(b1-4)GlcNAc(b1-6)]Man(a1-6)]Man(b1-4)GlcNAc(b1-4)GlcNAc
# How it was run: as §1
# [21] = biological target: Gal(b1-4)GlcNAc(b1-3)Gal(b1-3)GlcNAc
# How it was run: as §1
# [22] = biological target: Gal(b1-4)GlcNAc(b1-3)Gal(b1-4)[Fuc(a1-3)GlcNAc(b1-6)]Gal(b1-4)Glc
# How it was run: as §1
# [23] = biological target: Gal6S(b1-4)Glc
# How it was run: as §1
# [24] = biological target: GalNAc(b1-6)GalNAc
# How it was run: as §1
# [25] = biological target: GlcA(b1-3)Gal
# How it was run: as §1
# [26] = biological target: GlcNAc(a1-4)Gal(b1-3)GlcNAc
# How it was run: as §1
# [27] = biological target: GlcNAc(a1-4)Gal(b1-4)GlcNAc(b1-3)Gal(b1-4)Glc
# How it was run: as §1
# [28] = biological target: GlcNAc(a1-4)Gal(b1-4)GlcNAc(b1-3)Gal(b1-4)GlcNAc
# How it was run: as §1
# [29] = biological target: GlcNAc(a1-6)Gal(b1-4)GlcNAc
# How it was run: as §1
# [30] = biological target: GlcNAc(b1-2)Man(a1-3)[GlcNAc(b1-2)Man(a1-6)]Man(b1-4)GlcNAc(b1-4)[Fuc(a1-6)]GlcNAc
# How it was run: as §1
# [31] = biological target: GlcNAc(b1-4)GlcNAc(b1-4)GlcNAc
# How it was run: as §1
# [32] = biological target: Kdn(a2-3)Gal(b1-4)GlcNAc
# How it was run: as §1
# [33] = biological target: Man(a1-2)Man(a1-6)[Man(a1-3)]Man(a1-6)[Man(a1-2)Man(a1-2)Man(a1-3)]Man
# How it was run: as §1
# [34] = biological target: Man(a1-3)[Man(a1-6)]Man(a1-6)[Man(a1-3)]Man(b1-4)GlcNAc(b1-4)GlcNAc
# How it was run: as §1
# [35] = biological target: Man(a1-6)Man
# How it was run: as §1
# [36] = biological target: Man(b1-4)GlcNAc
# How it was run: as §1
# [37] = biological target: Neu5Ac(a2-3)Gal(b1-3)GalNAc(b1-4)[Neu5Ac(a2-3)]Gal(b1-4)Glc
# How it was run: as §1
# [38] = biological target: Neu5Ac(a2-3)Gal(b1-4)GlcNAc(b1-2)Man(a1-3)[Neu5Ac(a2-6)Gal(b1-4)GlcNAc(b1-2)Man(a1-6)]Man(b1-4)GlcNAc(b1-4)GlcNAc
# How it was run: as §1
# [39] = biological target: Neu5Ac(a2-3)Gal(b1-4)GlcNAc(b1-3)Gal(b1-3)GlcNAc
# How it was run: as §1
# [40] = biological target: Neu5Ac(a2-3)Gal(b1-4)[Fuc(a1-3)]GlcNAc(b1-3)Gal(b1-4)[Fuc(a1-3)]GlcNAc(b1-3)Gal(b1-4)[Fuc(a1-3)]GlcNAc
# How it was run: as §1
# [41] = biological target: Neu5Ac(a2-6)Gal(b1-4)GlcNAc(b1-3)Gal(b1-4)GlcNAc(b1-3)Gal(b1-4)GlcNAc
# How it was run: as §1
binder,measurement,setting,value
"CD72 ectodomain (Homo sapiens), P21854 (protein) RYLQVSQQLQQTNRVLEVTNSSLRQQLRLKITQLGQSAEDLQGSRRELAQSQEALQVEQRAHQAAEGQLQACQADRQKTKETLQSEEQQRRALEQKLSNMENRLKPFFTCGSADTCCPSGWIMHQKSCFYISLTSKNWQESQKQCETLSSKLATFSEIYPQSHSYYFLNSLLPNGGSGNSYWTGLSSNKDWKLTDDTQRTRTYAQSSKCNKVHKTWSWWTLESESCRSSLPYICEMTAFRFPD",glycan array binding signal (z-score),[1],-0.867
same,glycan array binding signal (z-score),[2],0.01
same,glycan array binding signal (z-score),[3],1.12
same,glycan array binding signal (z-score),[4],-0.186
same,glycan array binding signal (z-score),[5],1.08
same,glycan array binding signal (z-score),[6],5.72
same,glycan array binding signal (z-score),[7],2.7
same,glycan array binding signal (z-score),[8],0.3
same,glycan array binding signal (z-score),[9],0.886
same,glycan array binding signal (z-score),[10],0.575
same,glycan array binding signal (z-score),[11],0.56
same,glycan array binding signal (z-score),[12],-1.69
same,glycan array binding signal (z-score),[13],1.45
same,glycan array binding signal (z-score),[14],0.8
same,glycan array binding signal (z-score),[15],1.16
same,glycan array binding signal (z-score),[16],1.6
same,glycan array binding signal (z-score),[17],-0.958
same,glycan array binding signal (z-score),[18],2.26
same,glycan array binding signal (z-score),[19],0.51
same,glycan array binding signal (z-score),[20],-0.561
same,glycan array binding signal (z-score),[21],-0.795
same,glycan array binding signal (z-score),[22],-0.359
same,glycan array binding signal (z-score),[23],-0.925
same,glycan array binding signal (z-score),[24],-0.435
same,glycan array binding signal (z-score),[25],2.21
same,glycan array binding signal (z-score),[26],-1.11
same,glycan array binding signal (z-score),[27],0.006
same,glycan array binding signal (z-score),[28],4.25
same,glycan array binding signal (z-score),[29],4.24
same,glycan array binding signal (z-score),[30],2.59
same,glycan array binding signal (z-score),[31],0.82
same,glycan array binding signal (z-score),[32],0.726
same,glycan array binding signal (z-score),[33],-0.32
same,glycan array binding signal (z-score),[34],0.977
same,glycan array binding signal (z-score),[35],-0.096
same,glycan array binding signal (z-score),[36],2.32
same,glycan array binding signal (z-score),[37],-0.087
same,glycan array binding signal (z-score),[38],0.127
same,glycan array binding signal (z-score),[39],1.03
same,glycan array binding signal (z-score),[40],1.73
same,glycan array binding signal (z-score),[41],0.371
